{"source": "PubChem BioAssay (NCATS)", "note": "Unmarked numbers belong to inactive results. Active and inactive are the calls of the source. Calls come from the whole dose curve; as a rule, active = well fitted curve in the direction sought with a large enough effect; inconclusive = small, poorly fitted or top-dose-only effect, or another doubt; inactive = no such curve, though single readings can be large or run the other way.", "data": [{"target": "Hexokinase-4 (Homo sapiens) + Glucokinase regulatory protein (Homo sapiens) (UniProt P35557+Q14397)", "sequence (P35557 whole entry, looked up)": "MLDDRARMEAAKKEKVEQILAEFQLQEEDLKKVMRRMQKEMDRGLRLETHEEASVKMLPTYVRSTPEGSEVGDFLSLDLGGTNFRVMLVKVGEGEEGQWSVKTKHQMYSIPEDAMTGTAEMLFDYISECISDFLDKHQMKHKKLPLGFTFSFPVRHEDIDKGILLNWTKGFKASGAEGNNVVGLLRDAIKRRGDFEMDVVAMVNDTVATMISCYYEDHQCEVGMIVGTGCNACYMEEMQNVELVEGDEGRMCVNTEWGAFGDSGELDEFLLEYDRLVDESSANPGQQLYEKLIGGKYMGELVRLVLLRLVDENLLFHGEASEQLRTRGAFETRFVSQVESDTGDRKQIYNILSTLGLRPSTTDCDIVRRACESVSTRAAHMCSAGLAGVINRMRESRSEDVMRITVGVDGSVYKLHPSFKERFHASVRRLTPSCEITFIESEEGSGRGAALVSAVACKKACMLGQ", "sequence (Q14397 whole entry, looked up)": "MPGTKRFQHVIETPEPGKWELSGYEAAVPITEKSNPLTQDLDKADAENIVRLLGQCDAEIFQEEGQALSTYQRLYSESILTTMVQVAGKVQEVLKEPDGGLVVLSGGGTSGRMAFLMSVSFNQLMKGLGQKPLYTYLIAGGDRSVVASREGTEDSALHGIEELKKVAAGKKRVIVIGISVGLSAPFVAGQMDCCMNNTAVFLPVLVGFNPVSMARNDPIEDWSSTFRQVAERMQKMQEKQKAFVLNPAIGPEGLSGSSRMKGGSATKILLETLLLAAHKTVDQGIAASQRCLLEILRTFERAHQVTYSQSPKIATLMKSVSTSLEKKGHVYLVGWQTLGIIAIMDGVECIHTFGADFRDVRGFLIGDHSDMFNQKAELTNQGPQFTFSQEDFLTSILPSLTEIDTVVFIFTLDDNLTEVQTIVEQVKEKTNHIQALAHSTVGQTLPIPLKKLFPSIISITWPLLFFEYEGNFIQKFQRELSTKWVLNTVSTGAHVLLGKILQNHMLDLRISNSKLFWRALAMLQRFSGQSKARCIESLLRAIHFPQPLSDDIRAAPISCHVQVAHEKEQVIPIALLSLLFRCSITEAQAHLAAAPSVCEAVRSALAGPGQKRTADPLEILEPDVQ", "assay": "qHTS assay for inhibitors of recombinant human GCK-GKRP interaction: Diaphorase-coupled assay (AID 743205)", "details": "G6PDH/diaphorase resorufin fluorescence; series mostly up to 57.5 µM; activity change, positive = activation: at the top concentration", "source_text": "Glucokinase (GCK) is a glucose sensor in hepatocytes and pancreatic beta-cells. Hepatic GCK is regulated by glucokinase regulatory protein (GKRP), which is predominantly localized to the liver. GKRP binds to GCK inhibiting its activity in the fasting state while in the presence of glucose the GKRP is displaced. There is an additional layer of regulation by fructose 1-phosphate and fructose 6-phosphate, which inhibit and enhance the GCK-GKRP interaction, respectively. GCK plays a role in glucose homeostasis and there is an interest in the development of strategies to activate GCK to lower blood glucose levels in type 2 diabetes. To date the majority of effort has focused on direct activation of GCK and the assays developed herein look to activate GCK by inhibiting its binding to GKRP. A compound that inhibits the interaction of GCK with GKRP could be important for the treatment of diabetes and can also be used as a tool compound to further elucidate GCK-GKRP biology. To that end, we have developed a sensitive HTS biochemical assay where in GCK activity is coupled to G6PDH and Diaphorase to interrogate the GCK-GKRP interaction. This assay was screened against a small compound library to look for modulators of activity.\n2 uL of substrate (columns 1-48) are dispensed into Greiner, black solid-bottom 1536-well assay plates. Compounds (23 nL) are then transferred via Kalypsys pin tool equipped with 1536-pin array (10 nL slotted pins, V&P Scientific, San Diego, CA). The library compounds are in columns 5-48 and columns 1-4 serve as controls with DMSO in columns 1 and 3 and 26 mM 1:1.5 fold serial of gluckokinase activator (GKA-EMD) in column 2 and 26 mM of the glucokinase activator (GKA-EMD) in column 4. Following addition of compound and a 20 minute incubation, 1 uL of enzyme mix (GST-GCK, FLAG-GKRP and diaphorase) is added to columns 1, 2, 4-48 and 1 uL of no enzyme mix (FLAG-GKRP and diaphorase) is added to column 3 and the fluorescent product resorufin generated from resazurin was monitored on a Viewlux (PerkinElmer, Shelton, CT, USA) with excitation at 525 nm and emission at 590 nm in kinetic mode where the plate was read every minute for 30 minutes. The final concentration of reagents in the reaction are 25 mM Hepes pH 7.6, 25 mM KCl, 2 mM MgCl2, 1.4 mM 2-mercaptoethanol, 0.025% BSA, 0.01% Tween-20, 0.15 mM NADP+, 5 mM glucose, 0.4 mM ATP, 4 U/ml G6PDH, 0.1 mM resazurin, 10 nM GST-GCK, 10 nM FLAG-GKRP, diaphorase (0.1 mg/mL). Data are normalized to DMSO-treated control columns with (maximum signal) and without (minimum signal) enzyme.", "units": {"activity change, positive = activation": "%"}, "values": [{"smiles": "C[N+](C)(C)CCCCCC[N+](C)(C)C", "outcome": "inactive"}, {"smiles": "CCN(CC)C(=O)c1ccc(O)c(OC)c1", "activity change, positive = activation": -3.98}, {"smiles": "Clc1ccc(Cn2c(CN3CCCC3)nc3ccccc32)cc1", "activity change, positive = activation": -2.14}, {"smiles": "CCCCCN(C)CCC(O)(P(=O)(O)O)P(=O)(O)O", "activity change, positive = activation": -1.6}, {"smiles": "CC(C)OC(=O)C(C)(C)Oc1ccc(C(=O)c2ccc(Cl)cc2)cc1", "activity change, positive = activation": 3.35}, {"smiles": "CC(=O)O[C@]1(C(C)=O)CC[C@H]2[C@@H]3C=C(Cl)C4=CC(=O)[C@@H]5C[C@@H]5[C@]4(C)[C@H]3CC[C@@]21C", "activity change, positive = activation": -5.13}, {"smiles": "CC/C(=C(\\c1ccccc1)c1ccc(OCCN(C)C)cc1)c1ccccc1", "activity change, positive = activation": -0.471}, {"smiles": "CC1(C)CCC2=C(O1)c1ccccc1C(=O)C2=O", "activity change, positive = activation": -46.9}, {"smiles": "CC(=O)CCCCn1c(=O)c2c(ncn2C)n(C)c1=O", "activity change, positive = activation": -0.939}, {"smiles": "CN(C)CCC(c1ccccc1)c1ccccn1", "note": "(stereo not given)", "activity change, positive = activation": -1.29}, {"smiles": "O=c1cc(-c2ccc(O)cc2)oc2cc(O)cc(O)c12", "activity change, positive = activation": -13.8}, {"smiles": "CCCCC1C(=O)N(c2ccccc2)N(c2ccccc2)C1=O", "activity change, positive = activation": -6.22}, {"smiles": "Clc1ccc(C(c2ccc(Cl)cc2)n2cc[n+](CC(OCc3ccc(Cl)cc3Cl)c3ccc(Cl)cc3Cl)c2)cc1", "note": "(stereo not given)", "activity change, positive = activation": -12.2}, {"smiles": "CCN(CC)CCNC(=O)c1ccc(N)cc1", "activity change, positive = activation": -0.807}, {"smiles": "CC(=O)c1ccc(S(=O)(=O)NC(=O)NC2CCCCC2)cc1", "activity change, positive = activation": 1.44}, {"smiles": "O=c1c(-c2ccc(O)cc2)coc2cc(O)ccc12", "activity change, positive = activation": 0.157}, {"smiles": "CCN(CC)CCOC(=O)c1ccc(N)cc1", "activity change, positive = activation": 4.36}, {"smiles": "CCN1CCC[C@H]1CNC(=O)c1cc(S(N)(=O)=O)ccc1OC", "activity change, positive = activation": -2.65}, {"smiles": "COc1cccc(-c2cc(=O)c3ccccc3o2)c1N", "activity change, positive = activation": -11.4}, {"smiles": "COc1ccccc1N1CCN(CCCNc2cc(=O)n(C)c(=O)n2C)CC1", "activity change, positive = activation": -5.87}, {"smiles": "Cc1cccc(C)c1OCC(C)N", "note": "(stereo not given)", "activity change, positive = activation": -3.88}, {"smiles": "O=C(NCCN1CCOCC1)c1ccc(Cl)cc1", "activity change, positive = activation": -2.3}, {"smiles": "COC(=O)[C@@H]1[C@H]2C[C@H]3c4[nH]c5ccccc5c4CCN3C[C@@H]2CC[C@@H]1O", "activity change, positive = activation": 4.64}, {"smiles": "O=C1NCC2(CCN(CCc3ccccc3)CC2)O1", "activity change, positive = activation": -8.1}, {"smiles": "O=C1NC(=O)C(c2ccccc2)(c2ccccc2)N1", "outcome": "inactive"}, {"smiles": "CC(=O)N[C@@H](CS)C(=O)O", "activity change, positive = activation": -3.77}, {"smiles": "CCCNC(=O)NS(=O)(=O)c1ccc(Cl)cc1", "activity change, positive = activation": -4.89}, {"smiles": "CC1=C(/C=C/C(C)=C/C=C/C(C)=C/C(=O)Nc2ccc(O)cc2)C(C)(C)CCC1", "activity change, positive = activation": -11.9}, {"smiles": "NCCS", "activity change, positive = activation": -3.41}, {"smiles": "NC(N)=Nc1nc(CSCC/C(N)=N/S(N)(=O)=O)cs1", "activity change, positive = activation": -9.23}]}]}
